The test system of experiment [1] is Wnt5a (protein binding on small-molecule microarray). Description: Wnt5a binders on small-molecule microarray, primary screen, biophysical, 635/667 nm fluorescence (AID 1142).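 Also: fluorescence read at 667 nm with signal to noise per printed feature.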 Conditions: 635 nm fluorescence, higher = more signal.
Experiment [2] can be described thus: cell viability in Huh7 cells, primary screen, cytotoxicity control for HCV replication inhibitor project, CellTiter-Glo luminescence, basal, 48 h (AID 1143).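 Also: Huh7 hepatoma cells carrying a hepatitis C replication reporter with no stimulus; test concentration not given here.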 Conditions: Huh7 HCV replicon, higher = more signal, called active from +8 up or from −8 down. (ATP-based viability assays read luminescence as a measure of living cells.)
Experiment [3] is described as follows: P. aeruginosa biofilm formation inhibitors, primary screen, PAO1 strain, BacTiter-Glo luminescence, LB-PBS (AID 1144). Conditions: 12 h, higher = more signal.
Experiment [4] in a line: CREB reporter modulators without forskolin, primary screen, cell-based, PC12, CRE-LacZ reporter, unstimulated (AID 1145). Conditions: no forskolin, luminescence, 4.5 h, higher = more signal, called active from +8 up or from −8 down.
Experiment [5] is described as follows: CREB reporter modulators under forskolin, primary screen, cell-based, PC12, CRE-LacZ reporter, forskolin-stimulated (AID 1146).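 Also: PC12 cells with 6xCRE LacZ reporter stimulated by forskolin 10 µM; beta-galactosidase reporter signal reflecting CREB driven transcription.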 Conditions: luminescence, 4.5 h, higher = more signal, called active from +8 up or from −8 down.
The target in experiment [6] is Streptavidin (Streptomyces avidinii) (UniProt P22629). As to the kind of experiment: streptavidin binders on small-molecule microarray, primary screen, artefact control for SMM compound annotation, biophysical, 635/667 nm fluorescence (AID 1147).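 Also: signal reflects streptavidin binding to arrayed compounds as a control protein.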 Conditions: streptavidin binding, higher = more signal.
A short description of experiment [7]: small-molecule binders of probe aInhba, primary screen, biochemical, small-molecule microarray, 635/667 nm fluorescence (AID 1148).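 Also: score merges 667nm spot fluorescence with signal-to-noise for antibody binding to printed compounds.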 Conditions: higher = more signal.
In experiment [8] the target is Torsin-1A (Homo sapiens) (UniProt O14656). Description: torsin A binders from cell lysate, primary screen, small-molecule microarray, wild-type, 635/667 nm (AID 1149). Conditions: COS7 hTOR1A-WT lysate, 635 nm fluorescence, higher = more signal.
The target is the same in experiment [9]. Description: small-molecule binders of mutant TOR1A in lysate, primary screen, cell lysate, small-molecule microarray, COS7 lysate, 635/667 nm fluorescence (AID 1150).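 Also: score pools 667 nm emission and signal to noise measuring lysate protein binding.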 Conditions: COS7 hTOR1A mutant lysate, 635 nm fluorescence, higher = more signal.
The subject of experiment [10] is Sonic hedgehog protein (Shh). As to the kind of experiment: small-molecule binders of Shh protein, primary screen, biochemical, small-molecule microarray, 635/667 nm fluorescence (AID 1151).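 Also: Shh protein binding to compounds spotted on small-molecule microarray slides; score combines spot fluorescence intensity with signal-to-noise across triplicate slides.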 Conditions: small-molecule microarray binding, 635 nm fluorescence; higher = more signal.
Experiment [11] is described as follows: E. coli DRC41 culture turbidity changes, primary screen, E. coli filamentation inducer project, strain DRC41, OD650, 48 h (AID 1152).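 Also: E. coli MC1000 strain DRC41 lacking acrAB efflux pump and sulA.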 Conditions: E. coli DRC41 (acrAB sulA), higher = more signal, called active from +8 up or from −8 down.
Experiment [12] is described as follows: small-molecule binders of probe aLefty1, primary screen, biochemical, small-molecule microarray, 635/667 nm fluorescence (AID 1153).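 Also: score merges spot fluorescence with signal-to-noise ratio from the scanned slide images.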 Conditions: higher = more signal.
A short description of experiment [13]: PSAC antagonists in infected red cells, primary screen, cell-based, P. falciparum Indochina, OD700, 1 h (AID 1154). Conditions: P. falciparum Indochina infected RBC osmotic lysis, higher = more signal, called active from +8 up or from −8 down.
Experiment [14] can be described thus: PSAC antagonists in infected red cells, primary screen, cell-based, P. falciparum Indochina, OD700, 2 h (AID 1155).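 Also: lysis reports solute entry through the parasite surface anion channel PSAC; channel blockers reduce lysis of infected cells.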 Conditions: P. falciparum Indochina infected erythrocytes, osmotic lysis OD700; higher = more signal, called active from +8 up or from −8 down.
Experiment [15] can be described thus: osmotic lysis modulators in infected erythrocytes, primary screen, PSAC antagonist project, cell-based, P. falciparum Indochina, OD700, 3 h (AID 1156). Conditions: higher = more signal, called active from +8 up or from −8 down.
The nature of experiment [16]: PSAC antagonists in infected red cells, primary screen, cell-based, P. falciparum Indochina, OD700, 18 h (AID 1157). Conditions: P. falciparum Indochina infected erythrocytes, osmotic lysis OD700, 18 h; higher = more signal, called active from +8 up or from −8 down.
The nature of experiment [17]: modulators of S6 phosphorylation in cells, primary screen, cell-based, A549, cytoblot, luminescence, serum-stimulated (AID 1158).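 Also: serum-stimulated A549 lung adenocarcinoma cells; signal is phosphorylated S6 detected by cytoblot immunostaining with HRP secondary.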 Conditions: A549 phospho-S6 cytoblot, 5 h, higher = more signal.
Experiment [18] deals with NADPH oxidase 2 (Homo sapiens) (UniProt P04839). Description: NOX2-dependent H2O2 signal modulators, primary screen, NOX inhibitor project, cell-based, HEK293-NOX2, PMA-stimulated, Amplex Red fluorescence (AID 1159). Also: test concentration not given here. Conditions: 45 min, higher = more signal, called active from +8 up or from −8 down.
Experiment [19] deals with NADPH oxidase 4 (Homo sapiens) (UniProt Q9NPH5). Description: NOX4-dependent H2O2 signal modulators, primary screen, NOX inhibitor project, cell-based, HEK293-NOX4, tetracycline-induced, Amplex Red fluorescence (AID 1160). Conditions: 45 min, higher = more signal, called active from +8 up or from −8 down.
In experiment [20] the target is NADPH oxidase 5 (Homo sapiens) (UniProt Q96PH1). As to the kind of experiment: NOX5-dependent H2O2 signal modulators, primary screen, NOX inhibitor project, cell-based, HEK293-NOX5, Amplex Red fluorescence (AID 1161). Conditions: HEK293-NOX5, ionomycin, 45 min, higher = more signal.

Calls of active or inactive are those of the source. Unless noted, no rule for the calls is given here.

Chain of NADPH oxidase 5 (Homo sapiens) (Q96PH1 whole entry, looked up): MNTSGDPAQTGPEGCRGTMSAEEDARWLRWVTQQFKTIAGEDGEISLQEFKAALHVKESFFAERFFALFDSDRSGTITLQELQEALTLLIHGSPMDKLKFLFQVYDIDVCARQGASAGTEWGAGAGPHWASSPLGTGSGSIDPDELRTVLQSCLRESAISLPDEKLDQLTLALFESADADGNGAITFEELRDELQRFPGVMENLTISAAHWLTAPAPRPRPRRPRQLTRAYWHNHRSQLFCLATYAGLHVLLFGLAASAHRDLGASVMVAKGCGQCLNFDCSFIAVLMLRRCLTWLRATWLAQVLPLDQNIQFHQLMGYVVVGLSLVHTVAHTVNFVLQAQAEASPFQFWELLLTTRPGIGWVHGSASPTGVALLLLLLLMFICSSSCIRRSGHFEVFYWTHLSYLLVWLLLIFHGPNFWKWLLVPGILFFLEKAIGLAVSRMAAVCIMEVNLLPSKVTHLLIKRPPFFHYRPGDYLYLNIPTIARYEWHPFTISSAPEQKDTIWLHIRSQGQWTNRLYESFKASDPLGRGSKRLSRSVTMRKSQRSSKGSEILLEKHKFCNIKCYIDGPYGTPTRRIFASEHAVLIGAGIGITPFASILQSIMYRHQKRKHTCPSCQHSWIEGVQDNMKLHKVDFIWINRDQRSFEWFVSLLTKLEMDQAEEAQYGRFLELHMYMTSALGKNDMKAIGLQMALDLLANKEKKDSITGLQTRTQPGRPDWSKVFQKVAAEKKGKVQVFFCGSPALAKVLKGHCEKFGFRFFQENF
Chain of Torsin-1A (Homo sapiens) (O14656 whole entry, looked up): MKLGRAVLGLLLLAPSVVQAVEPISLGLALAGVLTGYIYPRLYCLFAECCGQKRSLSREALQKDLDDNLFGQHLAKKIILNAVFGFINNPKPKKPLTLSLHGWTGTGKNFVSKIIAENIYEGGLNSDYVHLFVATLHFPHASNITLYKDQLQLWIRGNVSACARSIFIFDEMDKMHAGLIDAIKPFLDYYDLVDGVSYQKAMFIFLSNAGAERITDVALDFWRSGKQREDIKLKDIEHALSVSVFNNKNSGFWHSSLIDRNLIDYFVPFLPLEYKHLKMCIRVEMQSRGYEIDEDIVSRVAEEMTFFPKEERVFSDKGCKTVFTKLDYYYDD
Chain of NADPH oxidase 2 (Homo sapiens) (P04839 whole entry, looked up): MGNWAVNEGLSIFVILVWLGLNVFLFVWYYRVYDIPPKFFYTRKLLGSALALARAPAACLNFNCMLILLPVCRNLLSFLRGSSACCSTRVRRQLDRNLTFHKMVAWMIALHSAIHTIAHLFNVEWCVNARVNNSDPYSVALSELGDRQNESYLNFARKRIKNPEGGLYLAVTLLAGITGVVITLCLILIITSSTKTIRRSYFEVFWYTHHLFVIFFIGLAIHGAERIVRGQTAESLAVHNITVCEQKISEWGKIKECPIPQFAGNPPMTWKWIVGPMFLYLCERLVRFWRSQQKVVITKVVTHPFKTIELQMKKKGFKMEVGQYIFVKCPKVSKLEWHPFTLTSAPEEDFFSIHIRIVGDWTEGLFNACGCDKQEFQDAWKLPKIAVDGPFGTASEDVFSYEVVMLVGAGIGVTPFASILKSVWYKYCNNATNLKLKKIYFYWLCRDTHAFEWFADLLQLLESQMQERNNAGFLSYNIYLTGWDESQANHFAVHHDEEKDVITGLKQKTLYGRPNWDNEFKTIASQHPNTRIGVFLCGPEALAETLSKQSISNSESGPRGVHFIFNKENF
Chain of NADPH oxidase 4 (Homo sapiens) (Q9NPH5 whole entry, looked up): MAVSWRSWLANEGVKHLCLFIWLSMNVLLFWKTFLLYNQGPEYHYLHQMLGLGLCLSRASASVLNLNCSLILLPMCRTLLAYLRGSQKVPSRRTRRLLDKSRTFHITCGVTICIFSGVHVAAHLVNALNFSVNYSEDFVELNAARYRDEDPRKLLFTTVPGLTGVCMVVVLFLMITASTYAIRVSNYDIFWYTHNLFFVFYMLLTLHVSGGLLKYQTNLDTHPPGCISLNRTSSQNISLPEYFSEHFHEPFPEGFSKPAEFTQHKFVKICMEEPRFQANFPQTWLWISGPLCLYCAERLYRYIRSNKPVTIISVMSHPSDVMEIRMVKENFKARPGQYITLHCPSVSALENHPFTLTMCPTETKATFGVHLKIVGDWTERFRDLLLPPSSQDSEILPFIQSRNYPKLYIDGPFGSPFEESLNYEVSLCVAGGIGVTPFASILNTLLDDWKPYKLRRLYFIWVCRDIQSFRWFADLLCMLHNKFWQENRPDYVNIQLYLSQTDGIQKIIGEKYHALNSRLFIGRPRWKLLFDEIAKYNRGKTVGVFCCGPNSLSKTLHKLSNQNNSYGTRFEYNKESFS
Chain of Streptavidin (Streptomyces avidinii) (P22629 whole entry, looked up): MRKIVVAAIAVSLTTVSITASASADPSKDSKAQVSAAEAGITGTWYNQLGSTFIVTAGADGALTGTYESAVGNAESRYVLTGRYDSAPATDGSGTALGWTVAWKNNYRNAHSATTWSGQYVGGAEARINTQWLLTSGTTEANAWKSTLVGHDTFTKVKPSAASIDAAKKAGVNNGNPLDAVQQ

Turning to `COC(=O)[C@@]1(Cc2ccc(OC)cc2)[C@H]2c3cc(C(=O)N4CCCC4)n(CCCNc4ncc(C(F)(F)F)cc4Cl)c3C[C@H]2CN1C(=O)c1ccccc1`, the composite z-score is 1.53 in experiment [1]; 1.25 in [6]; 0.826 in experiment [7]; 0.0188 with Torsin-1A (Homo sapiens) [8]; 0.27 with Torsin-1A (Homo sapiens) [9]; -0.418 in experiment [10]. Also, in [12], the composite z-score was 0.982. Further, the z-score in experiment [2] is -3.28 (inactive); in [3], 0.0557 (inactive); in experiment [4], 0.769 (inactive); in [5] it was 0.627 (inactive); in experiment [11], -1.46 (inactive); in [13] it was 10.1 (active). Further, the z-score is 1.37 (inactive) in experiment [14]; 2.15 (inactive) in experiment [15]; 1.13 (inactive) in experiment [16]; -0.0195 in experiment [17]; 0.128 (inactive) in [18]; 0.577 (inactive) in [19]. The molecule further yielded a z-score in [20] of 1.65.
Regarding `COCCOC(=O)N1C(=O)[C@@]2(c3cc(C#Cc4ccc(OC)cc4)ccc31)[C@H](c1ccc(O)cc1)N1[C@H](c3ccccc3)[C@H](c3ccccc3)OC(=O)[C@H]1[C@@H]2C(=O)Nc1nc2ccccc2s1`, the composite z-score in [1] is 0.169; in experiment [6] it was 0.302; in experiment [7] it was -0.11; with Torsin-1A (Homo sapiens) [8], 0.277; with Torsin-1A (Homo sapiens) [9], 0.226; in [10] it was 1.76. This molecule returned a composite z-score in experiment [12] of 0.269. Moreover, the z-score in [2] was -1.07 (inactive); in experiment [3] it was -0.155 (inactive); in [4] it was 0.182 (inactive); in experiment [5], -0.0609 (inactive); in experiment [11], -1.12 (inactive); in experiment [13], 1.41 (inactive). The z-score was 0.616 (inactive) in [14]; -1.14 (inactive) in [15]; 1.01 (inactive) in experiment [16]; 0.263 in experiment [17]; 1.95 (inactive) in [18]; 0.183 (inactive) in experiment [19]. Further, the z-score in [20] is -0.164.
For `C=CCN(Cc1ccccc1)C(=O)C(c1cccs1)N(C(=O)/C=C\C(=O)O)c1ccc(CCOCCO)cc1` (stereo not given), the composite z-score was -0.913 in experiment [1]; -1.82 in experiment [6]; -0.133 in [7]; -2.08 with Torsin-1A (Homo sapiens) [8]; -2.48 in the experiment with Torsin-1A (Homo sapiens) [9]; -0.595 in [10]. This molecule showed a composite z-score in experiment [12] of -0.0538. The z-score in [2] is -0.0564 (inactive); in experiment [3], -1.75 (inactive); in experiment [4], -0.0737 (inactive); in experiment [5], -0.771 (inactive); in [11], 1.61 (inactive); in experiment [13] it was 1.51 (inactive). Besides, the z-score was -0.707 (inactive) in [14]; 0.189 (inactive) in experiment [15]; -1.04 (inactive) in [16]; 1.77 in [17]; -0.108 (inactive) in experiment [18]; -0.821 (inactive) in experiment [19]. Besides, the z-score in experiment [20] was -0.58.
Turning to `CC(CO)N1C(=O)[C@@H]2C3C(=O)OCCC/C=C\[C@H]3OC23C=CCN(CCN2CCOCC2)C(=O)[C@@H]13` (stereo not given in full), the composite z-score in experiment [1] is 0.0719; in [6] it was -0.254; in [7], -0.201; with Torsin-1A (Homo sapiens) [8], -0.951; with Torsin-1A (Homo sapiens) [9] it was -0.776; in [10] it was 1.21. The composite z-score in experiment [12] is -0.348. Besides, the z-score was 0.795 (inactive) in [2]; -1.1 (inactive) in experiment [3]; -0.476 (inactive) in experiment [4]; -0.183 (inactive) in [5]; 0.253 (inactive) in [11]; 0.901 (inactive) in [13]. Further, the z-score was 0.0448 (inactive) in experiment [14]; 1.7 (inactive) in [15]; 0.01 (inactive) in experiment [16]; 0.0058 in experiment [17]; 0.238 (inactive) in [18]; -0.398 (inactive) in [19]. For the same molecule, the z-score in [20] is 1.05.

Values taken from PubChem BioAssay.
